From PubChem BioAssay (NCI)
About 83,000 compounds went through this panel and 20% of them were active in at least one assay; those are over-represented in the sample as a whole.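 Step 1: grow cells in 96-well plates. Step 2: add test compound at a single concentration. Step 3: incubate 48 h. Step 4: record percent growth.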 The source made the active and inactive calls. Rule for the calls: active = growth percent below 10; inactive = the rest.

Experiments:
Test in all cases: NCI-60 one-dose screen, 48 h (100 = growth as untreated, 0 = no growth, -100 = all killed)
Settings in all cases: 10 µM unless noted
[1] = test system: HCT-15 colon
[2] = test system: HT29 colon
[3] = test system: SNB-75 CNS
[4] = test system: SNB-19 CNS
[5] = test system: U251 CNS
[6] = test system: PC-3 prostate
[7] = test system: SK-MEL-5 melanoma
[8] = test system: UACC-62 melanoma
[9] = test system: LOX IMVI melanoma
[10] = test system: SK-MEL-28 melanoma

Measured: growth

CC(=O)OCC(=O)[C@@]1(O)CC[C@H]2[C@@H]3CCC4=CC(=O)CC[C@]4(C)[C@@]3(F)[C@@H](O)C[C@@]21C
inactive: [1] 105% | [2] 114% | [3] 113% | [4] 107% | [5] 111% | [6] 93.7% | [7] 94.8% | [8] 97.3% | [9] 96.6% | [10] 112%

O=C(O)c1ccc2cccnc2c1O
inactive: [2] 10.9% | [3] 23% | [4] 12.7% | [10] 44.6%
active: [1] 7.1% | [5] 8.23% | [6] 1.21% | [7] 0.767% | [8] 0.979% | [9] 3.31%

NC(=O)NS(=O)(=O)c1ccc(N2N=C(C(F)(F)F)CC2c2cc(C(F)(F)F)cc(C(F)(F)F)c2)cc1 (stereo not given)
inactive: [1] 62.9% | [2] 70.4% | [3] 68.1% | [4] 85% | [5] 74.6% | [6] 16.2% | [7] 75.5% | [8] 82.7% | [9] 78.6% | [10] 84.8%

COC(=O)[C@H](Cc1cnc[nH]1)NC(=O)[C@@H](NC(=O)Nc1cc(C(F)(F)F)cc(C(F)(F)F)c1)C(C)C
active: [2] -80.3% [100 µM] | [3] -95.3% [100 µM] | [4] -96.3% [100 µM] | [5] -96.8% [100 µM] | [6] -93.2% [100 µM] | [7] -91.5% [100 µM] | [8] -96.2% [100 µM] | [9] -84.5% [100 µM] | [10] -96.1% [100 µM]
inactive: [1] 35.4% [100 µM]

Cc1cc(=O)[nH]c(/C(=N/Nc2ccccc2)C(=O)c2ccc(Cl)cc2)n1
inactive: [1] 112% | [2] 105% | [3] 128% | [4] 95.5% | [5] 107% | [6] 92.6% | [7] 92.4% | [8] 92% | [9] 98.9% | [10] 110%

C=C1CCC2C3(C)COC(c4ccccc4)OC3CCC2(C)C1C/C=C1/C(=O)OCC1OC(C)=O (stereo not given)
inactive: [1] 79.1% | [2] 65.7% | [3] 75.3% | [4] 95.6% | [5] 71.2% | [6] 78.5% | [7] 60.7% | [8] 90.2% | [9] 12.3% | [10] 118%

CCOC(=O)c1cnc2c(C)cc(C)cc2c1NCCCN(C)C
inactive: [1] 28.2% | [2] 13.1% | [3] 51.1% | [4] 42.4% | [5] 28.3% | [6] 22% | [7] 46.5% | [8] 46.7% | [9] 23.2% | [10] 76.2%

COc1ccc(-c2cc(-c3nnc(SCC(=O)Nc4ccc(C(C)=O)cc4)n3-c3ccccc3)c3ccccc3n2)cc1OC
inactive: [1] 102% | [2] 94.7% | [3] 102% | [4] 113% | [5] 101% | [6] 98.7% | [7] 109% | [8] 111% | [9] 98.1% | [10] 113%

CCOc1nc(-c2ccco2)n2nc(-c3ccco3)cc2n1
inactive: [1] 99.4% | [2] 100% | [3] 82.9% | [4] 97.3% | [5] 98.3% | [6] 105% | [7] 81.4% | [8] 86.4% | [9] 98.4% | [10] 110%

CC1C(=O)NC2=Nc3ccccc3C(=O)NN21 (stereo not given)
inactive: [1] 108% | [2] 103% | [3] 86.7% | [4] 107% | [5] 101% | [6] 92.4% | [7] 94.5% | [8] 92.2% | [9] 95.4% | [10] 120%

Nc1ccccc1-c1ccn[nH]1
inactive: [1] 85.2% | [2] 106% | [3] 61.9% | [4] 97.4% | [5] 96.7% | [6] 79.1% | [7] 96.6% | [8] 48.4% | [9] 68.6% | [10] 110%

COc1cc(/C=C2\CN(C)CC3=C2Nc2nc(SC)[nH]c(=O)c2C3c2cc(OC)c(OC)c(OC)c2)cc(OC)c1OC (stereo not given)
active: [9] 3.87%
inactive: [1] 36.6% | [2] 15% | [3] 27.8% | [4] 66.8% | [5] 20.6% | [6] 68% | [7] 58.2% | [8] 30% | [10] 44.9%

O=C(Nc1nc2ccc(OC(F)(F)F)cc2s1)c1ccc(F)cc1
active: [5] 6.58% | [7] -7.36% | [8] 7.77%
inactive: [1] 12% | [2] 15.7% | [3] 73.7% | [4] 12.3% | [6] 12.4% | [9] 11.3% | [10] 33.5%

Cc1cc2ccccn2c1C(=O)c1ccc(C(=O)c2ccccc2)cc1
inactive: [1] 85.5% | [2] 82% | [3] 93.5% | [4] 86.1% | [5] 86.2% | [6] 85.2% | [7] 98.4% | [8] 75.1% | [9] 92.1% | [10] 89.7%

Nc1ccn(C2O[C@H](CO)[C@@H](O)[C@@H]2O)c(=O)n1 (stereo not given in full)
inactive: [1] 59.5% | [2] 42.7% | [3] 78.6% | [4] 47.9% | [5] 40% | [6] 63.9% | [7] 45.1% | [8] 22.1% | [9] 19.1% | [10] 68.5%

COCCOCCOCCOCCOc1ccc2c(c1)C(=O)c1nc3ncccc3c(=O)n1-2
active: [1] -95.6% | [2] -39.3% | [3] -61.1% | [4] -87% | [5] -63.6% | [6] -8.58% | [7] -100% | [8] -97.2% | [9] -87.7% | [10] -75.3%

COc1ccc(C2=NN(C(C)=O)C(c3cccc(Nc4ccnc5cc(Cl)ccc45)c3)C2)cc1 (stereo not given)
active: [2] 7.9%
inactive: [1] 44.8% | [3] 56.4% | [4] 56.5% | [5] 51% | [6] 31% | [7] 43.7% | [8] 68.6% | [9] 42.7% | [10] 73%

CCOC(=O)c1sc(NC(=O)COc2cccc(/C=C3\CCc4cc(OC)ccc4C3=O)c2)nc1C
inactive: [1] 56.5% | [2] 39.6% | [3] 99.3% | [4] 58.4% | [5] 41.1% | [6] 48.9% | [7] 44.1% | [8] 60.8% | [9] 48.8% | [10] 103%

N#Cc1ccccc1C#Cc1ccccc1C#Cc1ccc(OCCCCCCOc2ccc(C#Cc3ccccc3C#Cc3ccccc3C#N)cc2)cc1
inactive: [1] 123% | [2] 111% | [3] 106% | [4] 108% | [5] 106% | [6] 99.5% | [7] 73.8% | [8] 83.3% | [9] 98.4% | [10] 113%

COc1ccc2c(c1)[n+](=O)c(C(=O)/C=C/c1cc(OC)c(OC)c(OC)c1)c(C)n2[O-]
inactive: [1] 49.2% | [2] 85.2% | [3] 62.2% | [4] 67.1% | [5] 55.6% | [6] 59.9% | [7] 50.8% | [8] 64.7% | [9] 55.1% | [10] 69.1%

COc1ccc2c(=O)c(OC)c(-c3cc(OC)c(OC)c(OC)c3)oc2c1
inactive: [1] 101% | [2] 98.2% | [3] 79.5% | [4] 92.5% | [5] 96.1% | [6] 67.7% | [7] 75.4% | [8] 70.5% | [9] 82.7% | [10] 97.4%

COc1cc(/C=N/NC(=O)c2ccc(C(F)(F)F)nc2Nc2cc(Cl)ccc2C)cc(OC)c1OC
inactive: [1] 104% | [2] 127% | [3] 96% | [4] 75.4% | [5] 87.4% | [6] 66.8% | [7] 102% | [8] 85% | [9] 102% | [10] 99.5%

CC(C)OP(=O)(OC(C)C)c1ncc(-c2ccc(C(F)(F)F)cc2)c(NC2CCCCCC2)n1
active: [1] -7.06% [33.3 µM] | [2] -68.3% [33.3 µM] | [3] -18.6% [33.3 µM] | [4] -27.9% [33.3 µM] | [5] -87.4% [33.3 µM] | [6] -68% [33.3 µM] | [7] -87.2% [33.3 µM] | [8] -64.8% [33.3 µM] | [9] -63.3% [33.3 µM] | [10] -74.5% [33.3 µM]

Cc1ccc2nc3c(n2c1)C(=O)C(=O)c1ccccc1-3
active: [1] -70.1% | [2] -39.1% | [3] -70.2% | [4] -77.7% | [5] -86% | [6] -24.5% | [7] -95.9% | [8] -89% | [9] -72% | [10] -86.4%

O=C(COc1cccc(/C=C2\Cc3ccccc3C2=O)c1)c1ccc(Cl)cc1
inactive: [1] 160% | [2] 69.6% | [3] 101% | [4] 96.5% | [5] 125% | [6] 90.3% | [7] 89.4% | [8] 91.4% | [9] 128% | [10] 104%
